Results on 15 molecules are retold here after PubChem BioAssay (NCATS).

Results filed as inconclusive are left out. Values without a mark were called inactive. The source made the active and inactive calls. Calls come from the whole dose curve; as a rule, active = well fitted curve in the direction sought with a large enough effect; inconclusive = small, poorly fitted or top-dose-only effect, or another doubt; inactive = no such curve, though single readings can be large; an effect the other way counts as inactive or inconclusive.

One experiment concerns NIH3T3. The experiment in a line: qHTS assay to identify novel small-molecules to repurpose for Merkel cell carcinoma treatment (AID 1296009). Note: nearly all actives have a fitted effect of over 60% in size. Conditions: MCC and control cell lines, CellTiter-Glo viability, 72 h; at 44.8 µM (top of the series) unless noted. The procedure, abridged:
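qHTS format: cells treated with library compounds in DMSO across 8 (NPC) or 11 (MIPE) concentrations. Readout after 72 hr at 37 degree celsius was CellTiter-Glo luminescence.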
On the technique in general: In qHTS, concentration-response curves come from the screen itself.

For a further experiment, the system named is C33A. The experiment in a line: Primary qHTS to identify gynecologic anti-cancer compounds using libraries of approved drugs and bioactive compounds (AID 1345084). For activity change, negative = cytotoxicity: % is set by controls: 0 for no effect and ±100 for the full control effect. Note: nearly all actives have a fitted effect of over 55% in size. Note: potency is the fitted concentration of half-maximal effect. Conditions: Gynecologic cancer cell panel viability, ATPlite luminescence, 48 h; series mostly up to 57.5 µM. The procedure, abridged: (§1)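 Five-concentration response, 48 h; readout is ATP-driven luciferase luminescence.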

The next experiment relates to CASKI. Described as above. Conditions: Gynecologic cancer cell panel viability, ATPlite luminescence, 48 h; series mostly up to 57.5 µM. In outline:
as §1
(Cellular ATP, detected with luciferase, serves as a proxy for viable cell number.)

In a further experiment the test system is Es-2. The description is as above. The note with it: Gynecologic cancer cell panel viability, ATPlite luminescence, 48 h; series mostly up to 57.5 µM. The procedure, abridged:
as §1

In a further experiment the test system is HeLa. The experiment is described as above. The note with it: Gynecologic cancer cell panel viability, ATPlite luminescence, 48 h; series mostly up to 57.5 µM. The procedure, abridged: as §1
The subject of another experiment is Hek293T. The experiment is described as above. Conditions: Gynecologic cancer cell panel viability, ATPlite luminescence, 48 h, control line for the selectivity index; series mostly up to 57.5 µM. The procedure, abridged:
as §1

The next experiment deals with JEG-3. The experiment is described as above. Conditions: Gynecologic cancer cell panel viability, ATPlite luminescence, 48 h; series mostly up to 57.5 µM. The procedure, abridged:
as §1

The subject of another experiment is OV90. The experiment is described as above. Conditions: Gynecologic cancer cell panel viability, ATPlite luminescence, 48 h; series mostly up to 57.5 µM. The procedure, abridged:
as §1

The subject of a further experiment is PA-1. The experiment is described as above. Conditions: Gynecologic cancer cell panel viability, ATPlite luminescence, 48 h; series mostly up to 57.5 µM. In outline:
as §1

A further experiment deals with SKOV3. Described as above. The note with it: Gynecologic cancer cell panel viability, ATPlite luminescence, 48 h; series mostly up to 57.5 µM. The procedure, abridged:
as §1

For a further experiment, the system named is Tov-21-G. Described as above. The note with it: Gynecologic cancer cell panel viability, ATPlite luminescence, 48 h; series mostly up to 57.5 µM. The procedure, abridged: as §1
For another experiment, the system named is Tov112D. Described as above. Conditions: Gynecologic cancer cell panel viability, ATPlite luminescence, 48 h; series mostly up to 57.5 µM. In outline: as §1
The subject of another experiment is CAOV3. Described as above. The note with it: Gynecologic cancer cell panel viability, ATPlite luminescence, 48 h; series mostly up to 57.5 µM. In outline:
as §1

Experiment [1] can be described thus: Drug repurposing screens with cells derived from glioblastoma tumor samples (AID 1345199). For activity, negative = cell killing: % is set by controls: 0 for no effect and ±100 for the full control effect. Note: nearly all actives have a fitted effect of over 40% in size. Note: potency is the fitted concentration of half-maximal effect. The note with it: GBM patient neurospheres viability, ATP luminescence, 48 h. In outline:
(§2)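 Four patient lines of CD133+ GBM neurospheres were screened at several concentrations; hits were retested in those lines plus three slower-growing GBM lines, using 48-hour treatment and ATP-based viability.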

The test system of a further experiment is astro. The description is as above. Conditions: viability, ATP luminescence, 48 h; series mostly up to 45.9 µM. In outline:
as §2

Turning to `CC(NC(=O)CC(=O)O)c1nc2ccccc2c(=O)[nH]1` (stereo not drawn), in the experiment on NIH3T3, the call was inactive. The Potency result in the experiment with C33A, in the experiment with CASKI, in the experiment on Es-2, with HeLa, in the experiment with Hek293T and with JEG-3 was “inactive” in each case. The Potency entry in the experiment with OV90, in the experiment with PA-1, in the experiment with SKOV3, with Tov-21-G and in the experiment with Tov112D was “inactive” in each case.
On to `C#C[C@]1(O)CC[C@H]2[C@@H]3CCC4=C/C(=N/O)CC[C@@H]4[C@H]3CC[C@@]21CC`, for which the outcome in the experiment with NIH3T3 was inactive. Further, the Potency entry with CAOV3, in the experiment with Es-2, with Hek293T, in the experiment with JEG-3, in the experiment on OV90 and in the experiment with SKOV3 was “inactive” in each case. Further, the Potency result in the experiment on Tov112D was “inactive”. Also, the Potency was 14.1 µM (active) with HeLa, 12.6 µM (active) in experiment [1] (tumour line A) and 20 µM (active) with astro. The activity, negative = cell killing in experiment [1] (at 45.9 µM (top of the series), tumour line B) is -7.76%; in experiment [1] (at 46.1 µM (top of the series), tumour line C), -27.9%.
`C=C1CC[C@@H]2[C@](C)(CC[C@H](O)[C@@]2(C)CCC=C(C)C)[C@@H]1Cc1c[nH]c2ccccc12`: the outcome in the experiment with NIH3T3 is “inactive [at 17.4 µM]”. The Potency result in the experiment on C33A, with CASKI, with Es-2, in the experiment with HeLa, in the experiment with Hek293T and in the experiment on JEG-3 was “inactive” in each case. Also, the Potency result in the experiment with OV90, with PA-1, with Tov-21-G and in the experiment with Tov112D was “inactive” throughout.
Regarding `CC(C)(C)c1cc(CN2CCN(CC(O)c3ccc(Cl)cc3)CC2)cc(C(C)(C)C)c1O` (stereo not drawn), in the experiment with NIH3T3, the molecule was called inactive. For the same molecule, the Potency entry with C33A, in the experiment with CAOV3, in the experiment with Es-2, in the experiment with HeLa, in the experiment with Hek293T and with JEG-3 was “inactive” each time. For the same molecule, the Potency entry with OV90, with PA-1, in the experiment with SKOV3, in the experiment with Tov-21-G and in the experiment on Tov112D was “inactive” throughout.
For the molecule `C=CCc1ccc(O[C@@H]2O[C@H](CO[C@@H]3O[C@H](CO)[C@@H](O)[C@H](O)[C@H]3O)[C@@H](O)[C@H](O)[C@H]2O)c(O)c1`, the outcome in the experiment with NIH3T3 was “inactive [at 17.4 µM]”. The Potency entry in the experiment with C33A, with CASKI, with Es-2, in the experiment with HeLa, in the experiment on Hek293T and in the experiment on JEG-3 was “inactive” in each case. In addition, the Potency entry with OV90, in the experiment on PA-1, with SKOV3, in the experiment with Tov-21-G and with Tov112D was “inactive” in each case.
For `O=C(O)c1cnn(-c2nc3cc(OC(F)(F)F)c(Cl)cc3[nH]2)c1`, the call with NIH3T3 was inactive. Besides, the Potency result with C33A, in the experiment on CAOV3, in the experiment on Es-2, with HeLa, in the experiment on Hek293T and with JEG-3 was “inactive” in each case. Besides, the Potency result with OV90, with PA-1, in the experiment with Tov-21-G and in the experiment with Tov112D was “inactive” throughout.
For the molecule `CC[C@@H](c1ccc(F)c(F)c1)n1c(C(=O)OC)c(-c2ccno2)[nH]c1=S`, in the experiment on NIH3T3, the molecule was called inactive. In addition, the Potency result in the experiment with C33A, in the experiment on CAOV3, with HeLa, in the experiment with Hek293T, in the experiment with JEG-3 and with OV90 was “inactive” throughout. Besides, the Potency result with PA-1, in the experiment on Tov-21-G and in the experiment on Tov112D was “inactive” each time.
For `OC[C@H]1O[C@@H](n2cnc3c(NCc4ccc(O)cc4)ncnc32)[C@H](O)[C@@H]1O`, in the experiment with NIH3T3, the outcome was inactive. Moreover, the Potency entry with CAOV3, with Es-2, in the experiment on Hek293T, in the experiment on OV90, with PA-1 and in the experiment with SKOV3 was “inactive” in each case.
Turning to `Cc1nnc(C(C)C)n1C1CC2CCC(C1)N2CC[C@H](NC(=O)C1CCC(F)(F)CC1)c1ccccc1` (stereo partly drawn), the outcome in the experiment with NIH3T3 was inactive. Besides, the Potency entry in the experiment on C33A, in the experiment on CASKI, in the experiment with Es-2, in the experiment with HeLa, in the experiment on Hek293T and in the experiment on JEG-3 was “inactive” throughout. The Potency entry in the experiment with OV90, in the experiment on PA-1, with Tov-21-G and with Tov112D was “inactive” each time.
As to `C[C@@H]1O[C@@H](O[C@H]2[C@H](O[C@H]3[C@H](O[C@H]4CC[C@@]5(C)C(CC[C@]6(C)C5CC=C5[C@@H]7CC(C)(C(=O)O)C[C@@H](O)[C@]7(C)CC[C@]56C)[C@@]4(C)CO)O[C@H](C(=O)O)[C@@H](O)[C@@H]3O)O[C@H](CO)[C@H](O)[C@@H]2O)[C@H](O)[C@H](O)[C@H]1O` (stereo partly drawn), the activity change, negative = cytotoxicity in the experiment with C33A is 4.66% [at 11.6 µM]; in the experiment with CAOV3 it was 15.7% [at 11.6 µM]; with CASKI, 2.76% [at 11.6 µM]; in the experiment on Es-2, 6.95% [at 11.6 µM]; in the experiment on HeLa it was 4.42% [at 11.6 µM]; in the experiment on Hek293T it was -2.11% [at 11.6 µM]. For the same molecule, the activity change, negative = cytotoxicity in the experiment with JEG-3 was -9.71% [at 11.6 µM]; in the experiment with OV90, 0.848% [at 11.6 µM]; in the experiment with PA-1, 3.43% [at 11.6 µM]; with SKOV3, 5.26% [at 11.6 µM]; in the experiment with Tov-21-G, 6.81% [at 11.6 µM]; in the experiment with Tov112D, 9.62% [at 11.6 µM].
Consider `C=C(C)[C@H]1C[C@@H](O)C(=C)CC[C@@H](O)C(=C)[C@@H](O)C1`, for which the Potency result in the experiment with C33A, in the experiment on CAOV3, in the experiment with CASKI, in the experiment with Es-2, in the experiment with HeLa and in the experiment with Hek293T was “inactive” in each case. In addition, the Potency result with JEG-3, with OV90, in the experiment with PA-1, with SKOV3, with Tov-21-G and in the experiment with Tov112D was “inactive” throughout.
Consider `Cc1ccc(Sc2cncc3sc(C(N)=O)cc23)cc1`, for which the result with NIH3T3 was inactive. For the same molecule, the Potency entry with CAOV3, in the experiment on Es-2, with HeLa, in the experiment on Hek293T, in the experiment with OV90 and in the experiment with PA-1 was “inactive” throughout. The Potency result in the experiment with SKOV3 and in the experiment with Tov112D was “inactive” throughout.
Take `COc1ccc([C@H]2Cc3cccc(O)c3C(=O)O2)cc1`: in the experiment with NIH3T3, the molecule was classed as inactive. Besides, the Potency result with C33A, in the experiment with CASKI, with Es-2, with HeLa, in the experiment with Hek293T and with JEG-3 was “inactive” throughout. Moreover, the Potency result in the experiment on OV90, in the experiment on PA-1, in the experiment with SKOV3, in the experiment on Tov-21-G and in the experiment with Tov112D was “inactive” throughout.
In the case of `CC1(C)CC[C@]2(C(=O)O[C@@H]3O[C@H](CO)[C@@H](O)[C@H](O)[C@H]3O)CC[C@]3(C)C(=CCC4[C@@]5(C)C[C@@H](O)[C@H](O)C(CO)(CO)C5CC[C@]43C)C2[C@@H]1O` (stereo partly drawn), the Potency result with C33A, in the experiment with CAOV3, in the experiment on CASKI, in the experiment with Es-2, in the experiment on HeLa and in the experiment with Hek293T was “inactive” in each case. For the same molecule, the Potency entry in the experiment with JEG-3, in the experiment on OV90, in the experiment on PA-1, in the experiment on SKOV3, in the experiment on Tov-21-G and in the experiment on Tov112D was “inactive” throughout.
Take `C=C(C(=O)OC)C1CCC2(C)C(O[C@@H]3O[C@H](CO)[C@@H](O)[C@H](O)[C@H]3O)CC(=O)C(C)C2C1O` (stereo partly drawn): in the experiment on NIH3T3, the outcome is “inactive [at 17.4 µM]”. In addition, the Potency result with C33A, with CASKI, in the experiment with Es-2, in the experiment on HeLa, with Hek293T and in the experiment with JEG-3 was “inactive” each time. In addition, the Potency result in the experiment with OV90, in the experiment on PA-1, in the experiment with SKOV3, in the experiment with Tov-21-G and with Tov112D was “inactive” each time.
